Laboratory results from PubChem BioAssay (EPA / NIEHS).
Inconclusive results are not listed. The source made the active and inactive calls. How the source made its calls, unless noted: active means hit-call score of the fitted dose curve at least 0.9, where 1 is the maximum; inactive means score below 0.9.

What was measured:
[1] = read-out: Interleukin-8 (IL8), CXCL8 (gene 3576); assay: BSK_3C_IL8: BioMAP Diversity Plus: 3C Assay for Interleukin-8 (IL8) Biomarker Activity (AID 2283020); details: primary human endothelial cells (HUVEC); actives raise or lower the signal
In short: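 ELISA read-out of IL-8 from human umbilical vein endothelium, measured 24 h after chemical dosing. Activity is expressed relative to DMSO negative control, with both increases and decreases fitted.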

[2] = read-out: Monokine induced gamma interferon (MIG), CXCL9 (gene 4283); assay: BSK_3C_MIG: BioMAP Diversity Plus: 3C Assay for Monokine induced gamma interferon (MIG) Biomarker Activity (AID 2283021); details: primary human endothelial cells (HUVEC); actives raise or lower the signal
In short: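 Read-out is ELISA detection of MIG on human umbilical vein endothelial cells, taken 24 h after dosing. Gain or loss of signal was scored relative to DMSO controls using bidirectional curve fitting.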

[3] = molecular target: human Vitamin D Receptor (VDR), VDR (gene 7421) (UniProt P11473); assay: ATG_VDR_TRANS: Attagene TRANS-FACTORIAL HepG2 Assay for human Vitamin D Receptor (VDR) (AID 2283022; active means hit-call score of the fitted dose curve at least 0.9, where 1 is the maximum)
In short: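 Steps: transfect HepG2 with GAL4-UAS-driven reporter constructs; dose compounds 24 h; isolate RNA, reverse-transcribe, PCR-amplify with 6-FAM-labelled primer extension and HpaI digestion; quantify fragments by capillary electrophoresis relative to DMSO.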

[4] = BSK_3C_SRB: Viability Assessment in the BioMAP Diversity Plus: 3C Assay (AID 2283023); details: primary human endothelial cells (HUVEC);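 further: fitted both ways against DMSO so a hit may be signal rise or drop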
In short: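 Absorbance at 560 nm of sulforhodamine B-stained (0.1%) total protein served as a cytotoxicity readout in human umbilical vein endothelial cells, 24 h after chemical treatment. Signal was fitted bidirectionally relative to DMSO.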

[5] = read-out: Matrix Metallopeptidase 1 (MMP1), MMP1 (gene 4312); assay: BSK_BE3C_MMP1: BioMAP Diversity Plus: BE3C Assay for Matrix Metallopeptidase 1 (MMP1) Biomarker Activity (AID 2283024); details: primary human bronchial epithelial cells; actives raise or lower the signal
In short: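 Human bronchial epithelial cells (BE3C system) exposed to compound for 24 h; MMP1 then quantified by ELISA. Activity was fitted in both directions relative to DMSO.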

[6] = BSK_3C_Vis: BioMAP Diversity Plus: 3C Assay for Morphology Visualization (AID 2283025); details: primary human endothelial cells (HUVEC);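 further: fitted both ways so gain or loss versus DMSO counts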
In short: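 Chemicals were added to primary human umbilical vein endothelium, cells were incubated 24 h, and morphology was then visualized by light microscopy. Gain or loss of signal was fitted bidirectionally relative to DMSO.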

[7] = read-out: Pselectin, SELP (gene 6403); assay: BSK_4H_Pselectin: BioMAP Diversity Plus: 4H Assay for Pselectin Biomarker Activity (AID 2283026); details: primary human endothelial cells (HUVEC); actives raise or lower the signal
In short: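 ELISA read-out of P-selectin on human umbilical vein endothelium after 24 h of dosing. Values derive from bidirectional fitting relative to DMSO. Parallel SRB protein staining flagged overt cytotoxicity.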

[8] = BSK_4H_SRB: Viability Assessment in the BioMAP Diversity Plus: 4H Assay (AID 2283027); details: primary human endothelial cells (HUVEC);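 further: cells exposed to compound for 24 h before staining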
In short: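 Human umbilical vein endothelial cells, 24 h after chemical dosing; total protein measured by 0.1% sulforhodamine B staining after 10% TCA fixation, read at 560 nm. Bidirectional fitting against DMSO.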

[9] = BSK_BE3C_SRB: Viability Assessment in the BioMAP Diversity Plus: BE3C Assay (AID 2283028); details: primary human bronchial epithelial cells;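 on AC50: fitted both ways so AC50 may mark signal gain or loss versus DMSO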
In short: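 Cells (human bronchial epithelial, primary) are treated with chemicals, and after 24 h the parallel cultures are fixed in 10% TCA. These are then stained with 0.1% SRB and read at 560 nm. Gain or loss of signal is fitted relative to DMSO.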

[10] = read-out: Thrombomodulin, THBD (gene 7056); assay: BSK_3C_Thrombomodulin: BioMAP Diversity Plus: 3C Assay for Thrombomodulin Biomarker Activity (AID 2283029); details: primary human endothelial cells (HUVEC); actives raise or lower the signal
In short: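 Read-out is ELISA of thrombomodulin on human umbilical vein endothelium 24 h after chemical dosing. Gain or loss of signal is scored relative to DMSO. Overt cytotoxicity is checked in parallel cultures by sulforhodamine B staining.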

[11] = read-out: Urokinase-type plasminogen activator receptor (uPAR), PLAUR (gene 5329); assay: BSK_4H_uPAR: BioMAP Diversity Plus: 4H Assay for Urokinase-type plasminogen activator receptor (uPAR) Biomarker Activity (AID 2283030); details: primary human endothelial cells (HUVEC); actives raise or lower the signal
In short: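 Cell-surface uPAR ELISA signal, measured 24 h after dosing human umbilical vein endothelial cells, was analyzed with bidirectional fitting relative to DMSO. Parallel SRB staining of total protein tracked overt cytotoxicity.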

[12] = read-out: Vascular endothelial growth factor receptor 2 (Homo sapiens) (UniProt P35968); assay: BSK_4H_VEGFRII: BioMAP Diversity Plus: 4H Assay for Vascular endothelial growth factor receptor 2 (VEGFR2) Biomarker Activity (AID 2283031); details: primary human endothelial cells (HUVEC); actives raise or lower the signal
In short: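 ELISA read-out of VEGFRII in primary human umbilical vein endothelium, taken 24 h after chemical treatment. Responses are expressed relative to DMSO, with bidirectional fitting.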

[13] = read-out: Human Leukocyte Antigen - DR isotype (HLADR), HLA-DRA (gene 3122); assay: BSK_BE3C_HLADR: BioMAP Diversity Plus: BE3C Assay for Human Leukocyte Antigen - DR isotype (HLADR) Biomarker Activity (AID 2283032); details: primary human bronchial epithelial cells; actives raise or lower the signal
In short: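 ELISA read-out of HLA-DR on human lung bronchial epithelial primary cells, measured 24 h post-dosing. Both increases and decreases were scored relative to DMSO vehicle.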

[14] = read-out: Vascular cell adhesion molecule 1 (VCAM1), VCAM1 (gene 7412); assay: BSK_4H_VCAM1: BioMAP Diversity Plus: 4H Assay for Vascular cell adhesion molecule 1 (VCAM1) Biomarker Activity (AID 2283033); details: primary human endothelial cells (HUVEC); actives raise or lower the signal
In short: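 ELISA read-out of VCAM-1 on human umbilical vein endothelium 24 hours after chemical dosing; gain or loss of signal was fitted relative to DMSO, with sulforhodamine B staining of parallel cultures flagging overt cytotoxicity.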

[15] = read-out: Interferon-gamma inducible Protein 10 (IP10), CXCL10 (gene 3627); assay: BSK_BE3C_IP10: BioMAP Diversity Plus: BE3C Assay for Interferon-gamma inducible Protein 10 (IP10) Biomarker Activity (AID 2283034); details: primary human bronchial epithelial cells; actives raise or lower the signal
In short: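 Chemical is dosed onto human lung bronchial epithelial primary cells, cultures are incubated 24 h, and IP-10 is then quantified by ELISA. Gain or loss of signal is fitted in both directions relative to DMSO.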

[16] = read-out: Monokine induced gamma interferon (MIG), CXCL9 (gene 4283); assay: BSK_BE3C_MIG: BioMAP Diversity Plus: BE3C Assay for Monokine induced gamma interferon (MIG) Biomarker Activity (AID 2283035); details: primary human bronchial epithelial cells; actives raise or lower the signal;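 further: MIG protein measured by ELISA in BE3C cultures after 24 h of dosing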
In short: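 Primary human bronchial epithelial cells treated for 24 h; MIG levels measured by ELISA, fitted bidirectionally versus DMSO. Parallel SRB total-protein staining assessed cytotoxicity.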

[17] = read-out: Transforming growth factor beta 1 (TGFb1), TGFB1 (gene 7040); assay: BSK_BE3C_TGFb1: BioMAP Diversity Plus: BE3C Assay for Transforming growth factor beta 1 (TGFb1) Biomarker Activity (AID 2283036;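 further: TGF-b1 protein level measured by ELISA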); details: primary human bronchial epithelial cells; actives raise or lower the signal
In short: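 Primary human lung bronchial epithelial cells; compound exposure 24 h; TGF-b1 by ELISA; bidirectional fit, DMSO baseline. Parallel SRB total-protein staining for cytotoxicity.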

[18] = read-out: Plasminogen activator inhibitor-1 (PAI1), SERPINE1 (gene 5054); assay: BSK_BE3C_PAI1: BioMAP Diversity Plus: BE3C Assay for Plasminogen activator inhibitor-1 (PAI1) Biomarker Activity (AID 2283037); details: primary human bronchial epithelial cells; actives raise or lower the signal
In short: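 Primary human lung bronchial epithelial cells; chemical dosing; 24 h; PAI-1 measured by ELISA; bidirectional fit referenced to DMSO as negative control.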

[19] = read-out: urokinase plasminogen activator (uPA), PLAU (gene 5328); assay: BSK_BE3C_uPA: BioMAP Diversity Plus: BE3C Assay for urokinase plasminogen activator (uPA) Biomarker Activity (AID 2283038); details: primary human bronchial epithelial cells; actives raise or lower the signal
In short: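 Bronchial epithelial cells (human, primary); chemical 24 h; uPA by ELISA; bidirectional fit vs DMSO. SRB (0.1%, after 10% TCA fixation, 560 nm) in parallel cultures for cytotoxicity.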

[20] = read-out: Urokinase-type plasminogen activator receptor (uPAR), PLAUR (gene 5329); assay: BSK_BE3C_uPAR: BioMAP Diversity Plus: BE3C Assay for Urokinase-type plasminogen activator receptor (uPAR) Biomarker Activity (AID 2283039); details: primary human bronchial epithelial cells; actives raise or lower the signal
In short: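 Human bronchial epithelial primary cells; chemical exposure 24 h; uPAR by ELISA; bidirectional fit vs DMSO control.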

Measured: AC50

human Vitamin D Receptor (VDR), VDR (gene 7421), sequence (P11473 whole entry, looked up, the tested form may be a part): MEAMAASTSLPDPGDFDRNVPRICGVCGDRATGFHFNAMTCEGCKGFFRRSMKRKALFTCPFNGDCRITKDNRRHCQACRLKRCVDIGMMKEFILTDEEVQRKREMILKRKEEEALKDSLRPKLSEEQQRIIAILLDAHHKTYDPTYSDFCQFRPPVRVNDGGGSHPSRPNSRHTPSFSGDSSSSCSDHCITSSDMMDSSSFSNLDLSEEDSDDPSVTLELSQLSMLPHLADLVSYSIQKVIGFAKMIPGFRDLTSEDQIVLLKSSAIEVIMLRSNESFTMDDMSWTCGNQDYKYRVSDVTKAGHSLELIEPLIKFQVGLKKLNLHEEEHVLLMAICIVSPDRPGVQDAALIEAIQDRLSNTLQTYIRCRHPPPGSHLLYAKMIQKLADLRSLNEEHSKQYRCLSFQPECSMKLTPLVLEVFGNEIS

Cc1nccn1-c1ccc(Sc2cccc(C3(C(N)=O)CCOCC3)c2)cc1
active: [1] 11 µM | [3] 38 µM | [4] 9.18 µM | [5] 8.1 µM | [10] 8.22 µM | [13] 12.8 µM | [14] 6.37 µM | [15] 20 µM | [19] 14.3 µM | [20] 10.3 µM
inactive: [2] | [6] | [7] | [8] | [9] | [11] | [12] | [16] | [17] | [18]

CCCCCCCCCC
inactive: [1] | [2] | [3] | [4] | [5] | [6] | [7] | [8] | [9] | [10] | [11] | [12] | [13] | [14] | [15] | [16] | [17] | [18] | [19] | [20]

CC(C)c1nnc2ccc(-c3ocnc3-c3cc(F)ccc3F)cn12
active: [1] 0.148 µM | [4] 0.61 µM | [5] 1.05 µM | [10] 0.451 µM
inactive: [2] | [3] | [6] | [7] | [8] | [9] | [11] | [12] | [13] | [14] | [15] | [16] | [17] | [18] | [19] | [20]

c1ccc2cc3ccccc3cc2c1
inactive: [1] | [2] | [3] | [4] | [5] | [6] | [7] | [8] | [9] | [10] | [11] | [12] | [13] | [14] | [15] | [16] | [17] | [18] | [19] | [20]

CC[C@H](C)C(=O)O[C@H]1C[C@H](O)C=C2C=C[C@H](C)[C@H](CC[C@@H](O)C[C@@H](O)CC(=O)O)[C@H]21
inactive: [1] | [2] | [3] | [4] | [5] | [6] | [7] | [8] | [9] | [10] | [11] | [12] | [13] | [14] | [15] | [16] | [17] | [18] | [19] | [20]

COc1cc(C(C)C)c2c(c1)S(=O)(=O)N(COc1cc(=O)n3cccc(OCCN4CCCCC4)c3n1)C2=O
active: [7] 5 µM | [9] 8.23 µM | [11] 4.05 µM | [13] 6.88 µM | [14] 5 µM | [15] 7.41 µM | [18] 8.4 µM | [19] 8.13 µM
inactive: [1] | [2] | [3] | [4] | [5] | [6] | [8] | [10] | [12] | [16] | [17] | [20]

FC(F)=C(F)C(F)(F)C(F)(F)C(F)(F)C(F)(F)C(F)(F)C(F)(F)F
inactive: [1] | [2] | [3] | [4] | [5] | [7] | [8] | [9] | [10] | [11] | [12] | [13] | [14] | [15] | [16] | [18] | [19] | [20]
